Results on 34 targets are retold here after the supplement of paper PMC10849652.

The full data set covers some 7,900 targets. This sample favours those with a hit. About 0.6% of all pairs of compound and target were hits.

Sequence of UniProt Q6NUM9 (Q6NUM9 whole entry, looked up): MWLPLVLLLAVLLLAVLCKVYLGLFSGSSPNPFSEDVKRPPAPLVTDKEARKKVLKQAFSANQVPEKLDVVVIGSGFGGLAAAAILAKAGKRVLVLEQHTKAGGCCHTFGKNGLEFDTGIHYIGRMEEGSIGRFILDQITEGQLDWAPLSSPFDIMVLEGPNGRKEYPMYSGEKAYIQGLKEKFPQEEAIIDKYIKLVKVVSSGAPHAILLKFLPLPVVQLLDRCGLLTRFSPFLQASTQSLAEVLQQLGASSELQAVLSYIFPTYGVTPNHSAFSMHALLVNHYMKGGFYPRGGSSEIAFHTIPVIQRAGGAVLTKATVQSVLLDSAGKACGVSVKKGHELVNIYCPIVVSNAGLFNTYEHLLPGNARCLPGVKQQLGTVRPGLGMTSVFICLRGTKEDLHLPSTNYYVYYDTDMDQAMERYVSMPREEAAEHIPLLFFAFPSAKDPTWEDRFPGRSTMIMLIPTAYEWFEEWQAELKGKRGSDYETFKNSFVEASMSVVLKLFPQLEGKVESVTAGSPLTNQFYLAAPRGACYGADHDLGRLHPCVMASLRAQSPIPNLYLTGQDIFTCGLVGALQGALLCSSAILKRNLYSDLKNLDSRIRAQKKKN
Sequence of UniProt O94885 (O94885 whole entry, looked up): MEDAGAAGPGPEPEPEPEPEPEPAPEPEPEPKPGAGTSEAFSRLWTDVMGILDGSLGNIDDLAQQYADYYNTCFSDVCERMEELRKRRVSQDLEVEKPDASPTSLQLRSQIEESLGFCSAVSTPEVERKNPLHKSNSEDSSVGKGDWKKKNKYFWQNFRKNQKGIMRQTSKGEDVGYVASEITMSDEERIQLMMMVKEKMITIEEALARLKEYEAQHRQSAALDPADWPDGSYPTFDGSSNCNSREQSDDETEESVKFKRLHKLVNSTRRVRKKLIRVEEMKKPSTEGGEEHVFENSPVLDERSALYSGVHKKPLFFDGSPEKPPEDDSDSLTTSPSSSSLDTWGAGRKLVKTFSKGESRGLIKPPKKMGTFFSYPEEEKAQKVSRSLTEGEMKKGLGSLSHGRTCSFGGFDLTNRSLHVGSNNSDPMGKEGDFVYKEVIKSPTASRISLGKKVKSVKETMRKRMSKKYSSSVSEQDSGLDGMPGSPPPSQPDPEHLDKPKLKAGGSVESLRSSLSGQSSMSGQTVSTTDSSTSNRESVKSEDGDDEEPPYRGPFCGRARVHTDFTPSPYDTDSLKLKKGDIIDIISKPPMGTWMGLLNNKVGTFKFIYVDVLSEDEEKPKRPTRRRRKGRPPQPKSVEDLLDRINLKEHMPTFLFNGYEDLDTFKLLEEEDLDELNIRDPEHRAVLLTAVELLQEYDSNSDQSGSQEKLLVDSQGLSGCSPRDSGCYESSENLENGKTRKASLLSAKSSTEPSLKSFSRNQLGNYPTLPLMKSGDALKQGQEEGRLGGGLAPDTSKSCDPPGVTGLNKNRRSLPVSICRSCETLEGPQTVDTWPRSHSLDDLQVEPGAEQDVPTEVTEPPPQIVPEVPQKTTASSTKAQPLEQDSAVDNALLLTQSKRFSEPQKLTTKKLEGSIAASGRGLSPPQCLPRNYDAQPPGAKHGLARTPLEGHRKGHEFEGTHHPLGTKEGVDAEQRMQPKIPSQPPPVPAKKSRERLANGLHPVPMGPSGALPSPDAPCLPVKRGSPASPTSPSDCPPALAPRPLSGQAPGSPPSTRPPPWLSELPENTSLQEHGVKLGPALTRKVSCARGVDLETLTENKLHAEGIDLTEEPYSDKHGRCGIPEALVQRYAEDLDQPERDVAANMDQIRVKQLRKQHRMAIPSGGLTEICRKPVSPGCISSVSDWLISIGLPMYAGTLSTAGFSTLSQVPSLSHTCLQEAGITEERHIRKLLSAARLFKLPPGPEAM
Sequence of UniProt Q9NRX5 (Q9NRX5 whole entry, looked up): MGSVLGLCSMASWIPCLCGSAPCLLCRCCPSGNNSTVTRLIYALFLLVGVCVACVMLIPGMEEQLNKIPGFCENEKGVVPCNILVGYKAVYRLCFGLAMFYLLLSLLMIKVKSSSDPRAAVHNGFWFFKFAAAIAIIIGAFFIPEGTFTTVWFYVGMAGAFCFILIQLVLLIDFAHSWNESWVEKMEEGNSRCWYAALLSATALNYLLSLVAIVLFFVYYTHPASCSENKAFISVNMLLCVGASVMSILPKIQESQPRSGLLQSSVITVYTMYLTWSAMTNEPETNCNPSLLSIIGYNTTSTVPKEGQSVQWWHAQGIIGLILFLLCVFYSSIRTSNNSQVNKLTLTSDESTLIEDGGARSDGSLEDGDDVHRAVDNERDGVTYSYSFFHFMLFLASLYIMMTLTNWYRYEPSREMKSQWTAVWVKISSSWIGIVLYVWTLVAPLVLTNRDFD
Sequence of UniProt Q96T23 (Q96T23 whole entry, looked up): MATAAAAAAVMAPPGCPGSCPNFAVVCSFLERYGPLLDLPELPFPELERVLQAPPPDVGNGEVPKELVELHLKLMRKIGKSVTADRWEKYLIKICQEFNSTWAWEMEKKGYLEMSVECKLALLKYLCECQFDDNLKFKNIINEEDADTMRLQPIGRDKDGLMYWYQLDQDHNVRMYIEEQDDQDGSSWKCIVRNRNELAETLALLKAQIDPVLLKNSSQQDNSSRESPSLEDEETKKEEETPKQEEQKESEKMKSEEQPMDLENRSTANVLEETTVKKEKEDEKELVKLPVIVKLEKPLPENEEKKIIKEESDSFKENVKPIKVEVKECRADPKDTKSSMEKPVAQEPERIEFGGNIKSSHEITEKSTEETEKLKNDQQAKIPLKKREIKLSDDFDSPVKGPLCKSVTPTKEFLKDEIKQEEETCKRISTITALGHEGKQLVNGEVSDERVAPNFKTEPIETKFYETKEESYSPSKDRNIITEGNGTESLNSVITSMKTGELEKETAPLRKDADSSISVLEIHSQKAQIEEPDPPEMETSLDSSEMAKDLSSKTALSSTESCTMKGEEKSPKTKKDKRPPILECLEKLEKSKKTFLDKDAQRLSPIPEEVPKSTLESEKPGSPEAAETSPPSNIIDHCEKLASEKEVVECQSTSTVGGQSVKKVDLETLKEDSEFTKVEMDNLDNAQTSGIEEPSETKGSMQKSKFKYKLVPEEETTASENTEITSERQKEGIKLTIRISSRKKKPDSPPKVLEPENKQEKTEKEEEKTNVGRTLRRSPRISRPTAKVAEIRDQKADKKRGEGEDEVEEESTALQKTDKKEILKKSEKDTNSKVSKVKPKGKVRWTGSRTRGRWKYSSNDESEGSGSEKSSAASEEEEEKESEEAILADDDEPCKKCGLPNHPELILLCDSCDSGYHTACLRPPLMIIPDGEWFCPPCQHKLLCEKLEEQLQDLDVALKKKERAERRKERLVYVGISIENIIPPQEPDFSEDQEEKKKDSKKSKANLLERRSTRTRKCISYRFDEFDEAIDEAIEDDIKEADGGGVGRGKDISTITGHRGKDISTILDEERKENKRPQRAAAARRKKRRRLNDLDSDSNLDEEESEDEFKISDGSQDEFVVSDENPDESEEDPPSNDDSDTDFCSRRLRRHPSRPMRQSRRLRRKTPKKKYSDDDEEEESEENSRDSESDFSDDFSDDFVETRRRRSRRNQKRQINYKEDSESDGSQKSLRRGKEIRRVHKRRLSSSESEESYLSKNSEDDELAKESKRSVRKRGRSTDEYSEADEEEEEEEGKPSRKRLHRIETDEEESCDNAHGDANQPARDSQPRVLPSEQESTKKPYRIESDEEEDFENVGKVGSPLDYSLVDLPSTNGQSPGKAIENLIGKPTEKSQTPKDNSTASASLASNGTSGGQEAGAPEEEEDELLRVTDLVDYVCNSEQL
Sequence of UniProt P18754 (P18754 whole entry, looked up): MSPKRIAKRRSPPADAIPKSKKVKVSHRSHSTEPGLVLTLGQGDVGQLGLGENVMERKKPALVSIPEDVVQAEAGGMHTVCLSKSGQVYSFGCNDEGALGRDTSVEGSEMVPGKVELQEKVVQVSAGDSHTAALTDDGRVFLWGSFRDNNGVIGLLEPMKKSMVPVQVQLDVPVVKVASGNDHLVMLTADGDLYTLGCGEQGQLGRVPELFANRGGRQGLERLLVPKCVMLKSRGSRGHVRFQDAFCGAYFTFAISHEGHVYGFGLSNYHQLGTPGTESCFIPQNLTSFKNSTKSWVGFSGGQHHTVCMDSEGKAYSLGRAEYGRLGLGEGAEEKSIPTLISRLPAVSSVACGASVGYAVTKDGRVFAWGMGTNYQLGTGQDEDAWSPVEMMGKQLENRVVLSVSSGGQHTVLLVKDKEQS
Sequence of UniProt P51148 (P51148 whole entry, looked up): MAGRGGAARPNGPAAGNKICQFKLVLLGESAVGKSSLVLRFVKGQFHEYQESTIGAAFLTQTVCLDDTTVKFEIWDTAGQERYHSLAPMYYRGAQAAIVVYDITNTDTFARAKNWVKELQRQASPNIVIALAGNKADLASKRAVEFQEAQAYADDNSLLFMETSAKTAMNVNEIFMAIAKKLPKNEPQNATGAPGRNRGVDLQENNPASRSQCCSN
Sequence of UniProt O43665 (O43665 whole entry, looked up): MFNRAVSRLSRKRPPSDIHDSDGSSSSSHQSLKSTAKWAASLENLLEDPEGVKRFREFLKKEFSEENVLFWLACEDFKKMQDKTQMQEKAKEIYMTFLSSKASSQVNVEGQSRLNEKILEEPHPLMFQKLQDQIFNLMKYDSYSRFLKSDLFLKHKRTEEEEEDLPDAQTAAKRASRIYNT
Sequence of UniProt Q5VZM2 (Q5VZM2 whole entry, looked up): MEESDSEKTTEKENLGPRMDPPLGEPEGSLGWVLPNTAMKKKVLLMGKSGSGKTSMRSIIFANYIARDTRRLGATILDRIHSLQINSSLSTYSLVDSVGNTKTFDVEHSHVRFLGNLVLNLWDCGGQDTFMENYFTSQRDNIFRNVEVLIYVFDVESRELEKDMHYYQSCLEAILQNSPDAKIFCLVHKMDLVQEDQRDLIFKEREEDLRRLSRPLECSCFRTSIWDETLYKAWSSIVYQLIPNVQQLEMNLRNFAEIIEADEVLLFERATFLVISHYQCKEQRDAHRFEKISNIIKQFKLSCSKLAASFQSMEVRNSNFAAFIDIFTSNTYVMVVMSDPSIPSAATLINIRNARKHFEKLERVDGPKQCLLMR

Compound in the test: CC(C)C1=C2N=C(C=C(N2N=C1)NCC3=CC=CC=C3)NCCCCCCN
In words: log2 fold change, soluble protein after heating vs DMSO (PISA); higher = thermal stabilisation; K562 cells, 10 uM, 30 min; active = over 0.2 and 3.5 SD of the protein, either way, in both replicates (recomputed). The gist of the method:
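Thermal stability values are relative to control samples and come from duplicates. They are expressed as log2 fold changes. For measurement, K562 cells (2×10^6 cells/mL) received 10 μM compound for 30 min, and aliquots were heated for 3 min over 48°C-58°C, pooled, and extracted at 4°C in PBS with 0.5% NP-40. Soluble protein, the supernatant after 21,000xg for 90 min, was quantified by TMTpro 16plex LC-MS/MS with equalised channel sums.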
Consider RPS3 (UniProt P23396), for which the log2 fold change was -0.096 (inactive). The figure for SDHC (UniProt Q99643) is 0.012 (inactive). The figure for REL (UniProt Q04864) is -0.074 (inactive).

SERINC1 (UniProt Q9NRX5): the log2 fold change was -0.568 (active). For the target RPS9 (UniProt P46781), the log2 fold change is -0.025 (inactive). The figure for RPS27A (UniProt P62979) is 0.051 (inactive); for RPS18 (UniProt P62269) it is -0.043 (inactive). The figure for RBM33 (UniProt Q96EV2) is -0.018 (inactive). The figure for SEC23IP (UniProt Q9Y6Y8) is -0.252 (active); for RRAGB (UniProt Q5VZM2) it is -0.162 (inactive); for RPS16 (UniProt P62249) it is -0.02 (inactive).

For the target RPS4X (UniProt P62701), the log2 fold change was -0.025 (inactive). The figure for RABGGTA (UniProt Q92696) is 0.049 (inactive).

As for RSL1D1 (UniProt O76021), the log2 fold change was 0.538 (inactive). The figure for ROR2 (UniProt Q01974) is -0.018 (inactive); for SEC16A isoform 5 (UniProt O15027) it is -0.282 (active); for RETSAT (UniProt Q6NUM9) it is -0.048 (inactive). The figure for RAB5C isoform 2 (UniProt P51148) is 0.064 (inactive). The figure for RSF1 (UniProt Q96T23) is -0.114 (inactive); for SCAMP2 (UniProt H3BUB6) it is -0.055 (inactive).

For RSRC2 (UniProt Q7L4I2), the log2 fold change was -0.013 (inactive). The figure for RAB5IF isoform 5 (UniProt Q9BUV8) is -0.187 (inactive). The figure for RGS10 (UniProt O43665) is -0.057 (inactive); for ROCK1 (UniProt Q13464) it is -0.026 (inactive).

SCYL3 isoform 2 (UniProt Q8IZE3): the log2 fold change is -0.052 (inactive). The figure for SCAF11 (UniProt Q99590) is 0.134 (inactive). The figure for RCC1 isoform 2 (UniProt P18754) is -0.094 (inactive). For RPS6KA2 isoform 2 (UniProt Q15349), the log2 fold change was -0.082 (inactive). The figure for RNASET2 (UniProt O00584) is -0.206 (inactive); for RBM48 isoform 2 (UniProt Q5RL73) it is 0.156 (inactive). The figure for RPS3A (UniProt P61247) is -0.071 (inactive). The figure for RRP9 (UniProt O43818) is -0.04 (inactive). As for SASH1 (UniProt O94885), the log2 fold change was -0.25 (inactive). Take RIPK1 (UniProt Q13546): the log2 fold change is -0.23 (inactive).
